Out of some 3,400 compounds screened, about 840 (25%) were called active. Inconclusive results (about 11%) are left out. Only a sample is shown. Measured potencies and affinities stand elsewhere. Values without a mark were called inactive.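 How the source made its calls: active means fitted half-maximal concentration of signal decrease at or below twice the sample's top tested concentration; inconclusive means flat curve between -70 and -30 percent, or poor fit; inactive means flat within 30 percent, signal rise, or potency above limit.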
Assay: inhibitors of Toxoplasma growth in IFN-γ-primed HeLa – cell-based, ME49Luc, luciferase, 72 h, dose response (AID 1259418)
Settings: T. gondii ME49Luc in IFN-y HeLa, stronger effect = lower value, -100% = high-dose IFN-γ control wells; at 19.5 µM unless noted

First: CCOc1ccc(-c2nc(CN3CCN(C(=O)Nc4ccc(C)c(Cl)c4)CC3)c(C)o2)cc1
Second: Cc1ccc(C)c(-c2coc(-c3ccc(NC(=O)NC4CCCCC4)cc3)n2)c1
The max activity of the first is higher: 18% [at 0.16 µM] for the first, 6.93% [at 0.16 µM] for the second.

Going from `Cc1ccc(C)c(-c2coc(-c3ccc(NC(=O)Nc4ccccc4F)cc3)n2)c1` to `O=C(Nc1cncc(-c2nc3ccccc3o2)c1)c1cccc(Cl)c1`, the max activity rises from -23.6% [at 0.16 µM] to 14.2% [at 0.16 µM].

Compared with `COc1ccc(CCNC(=O)CC2Nc3c4ccccc4nc(=S)n3C2=O)cc1OC` (stereo unspecified), `Clc1cccc(CSc2nc(NCCc3ccccc3)c3ccccc3n2)c1` is lower in max activity: 17% [at 0.16 µM] for the first, -7.56% [at 0.16 µM] for the second.

Going from `O=C1CCc2cc(S(=O)(=O)Nc3ccc4c(c3)OCCO4)cc3c2N1CCC3` to `COc1ccc(NC(=O)CN2CCC3(CC2)N=C(c2ccc(F)cc2)C(=O)N3)cc1Cl`, the max activity rises from -30% [at 0.16 µM] to -24% [at 0.16 µM].

Going from `COc1ccc(C(=O)N2CCC3(CC2)Nc2cc(F)ccc2-n2cccc23)cc1` to `Cc1ccc2c(c1C)-n1cccc1C1(CCN(C(=O)c3c(F)cccc3F)CC1)N2`, the max activity rises from -22% [at 0.16 µM] to -8.13% [at 0.16 µM].

Compared with `CCOc1ccccc1-c1nc(Cn2c(=O)c3c(C)cc(C)nc3n(-c3ccccc3)c2=O)c(C)o1`, `CCCC#Cc1ccc([C@@H]2[C@H]3CN(C(=O)Nc4cccc(F)c4)CC(=O)N3[C@H]2CO)cc1` is higher in max activity: 5.33% [at 0.16 µM] for the first, 7.32% [at 0.16 µM] for the second.

`NC(=O)C1(N2CCCCC2)CCN(c2ncc(NC(=O)c3cccs3)cc2C(=O)O)CC1` showed a max activity of 8.78% [at 0.16 µM].

Compared with `CCOc1ccc(-c2nc(CN3CCN(C(=O)Nc4ccccc4Cl)CC3)c(C)o2)cc1`, `CCOc1ccc(-c2nc(CN3CCN(C(=O)Nc4cccc(C)c4)CC3)c(C)o2)cc1` is lower in max activity: 227% for the first, 6.07% for the second.

First: COc1cccc(CNC(=O)COc2nc(C)nc3ccccc23)c1OC
Second: CCc1nc(OCC(=O)Nc2ccccc2CC)c2ccccc2n1
The max activity of the first is lower: 25.6% for the first, 28.5% for the second.

Going from `Cc1ccc(-c2coc(-c3ccc(NC(=O)NCc4cccc(F)c4)cc3)n2)c(C)c1` to `Cc1ccc(C)c(-c2coc(-c3ccc(NC(=O)Nc4ccc5c(c4)OCO5)cc3)n2)c1`, the max activity rises from 17.3% to 81.1%.

Compared with `CCc1ccc2c(c1)cc(S(=O)(=O)c1ccccc1)c(=O)n2CC(=O)NCc1ccc(F)cc1`, `COc1ccc(CNc2nc(SCc3ccccc3Cl)nc3ccccc23)cc1` is higher in max activity: 15.5% for the first, 17.2% for the second.

Going from `O=C(CCn1nnc2cc(-c3noc(-c4cccc5[nH]ccc45)n3)ccc21)N1CCCC1` to `Cc1cccc(-c2nc(Cn3nnc(-c4nc(-c5ccc(Cl)cc5)no4)c3C)c(C)o2)c1`, the max activity falls from 43% to 25.6%.

Compared with `Cc1cccc(C)c1NS(=O)(=O)c1cc2c3c(c1)CCC(=O)N3CCC2`, `Cc1ccc(NS(=O)(=O)c2cc3c4c(c2)CCC(=O)N4CCC3)cc1C` is higher in max activity: -22% for the first, -11.9% for the second.

Going from `Cc1cc(C)c(NS(=O)(=O)c2cc3c4c(c2)CCC(=O)N4CCC3)c(C)c1` to `O=C(CC1CCCC1)Nc1ccc2c(c1)CCC(=O)N2`, the max activity rises from 8.39% to 12.2%.

First: CCOc1cccc(-c2noc(-c3nnn(Cc4nc(-c5ccccc5)oc4C)c3C)n2)c1
Second: COc1ccccc1-c1nc(Cn2nnc(-c3nc(-c4ccc(C(F)(F)F)cc4)no3)c2C)c(C)o1
The max activity of the first is lower: 8.01% for the first, 8.9% for the second.

Going from `COc1ccccc1-c1ccc(C2[C@@H]3CN(C(=O)c4ccncc4)C[C@H]2N3)cc1` (stereo partly specified) to `COc1cccc(NC(=O)Nc2ccc(-c3nc(-c4ccccc4)co3)cc2)c1`, the max activity rises from 32.2% to 66.2%.

Going from `C=CCO[C@@H]1CCN(c2cc(OC)ncn2)[C@H]1Cc1cnn(C)c1` to `CC(C)CC(=O)N1CCC(C(=O)NCCc2csc(-c3cccs3)n2)CC1`, the max activity falls from 25.2% to 7.82%.

Compared with `CC=Cc1ccc2n(c1=O)C[C@H]1[C@H](CO)[C@@H](C(=O)Nc3ccc(-c4ccccc4)cc3)[C@@H]2N1C(=O)CC` (mixture of isomers), `CSc1cccc(NC(=O)Nc2ccc(-c3nc(-c4ccc(C)cc4)co3)cc2)c1` is higher in max activity: 25.5% for the first, 26.9% for the second.

Compared with `O=C(NCCc1csc(-c2ccccc2)n1)C1CCN(C(=O)CCc2ccccc2)CC1`, `CCCCC[C@H](CC(=O)NO)C(=O)N[C@H](C(=O)N1CCC[C@H]1CO)C(C)C` is higher in max activity: -11.1% for the first, 15.6% for the second.

First: Cc1ccc(-c2nc(CN3CCN(C(=O)Nc4ccc(C)cc4Cl)CC3)c(C)o2)cc1
Second: COc1ccc(-c2nc3c(s2)CN(S(=O)(=O)c2cccc(Cl)c2)CC3)cc1
The max activity of the first is higher: 13.8% [at 2.6 µM] for the first, -9.33% [at 2.6 µM] for the second.

First: O=C1CCc2cc(S(=O)(=O)NCc3ccc4c(c3)OCO4)cc3c2N1CCC3
Second: Cc1ccc(NS(=O)(=O)c2cc3c4c(c2)CCC(=O)N4CCC3)c(C)c1
The max activity of the first is lower: -19.9% [at 2.6 µM] for the first, 4.48% [at 2.6 µM] for the second.

Going from `Clc1ccc(CNc2nc(SCc3ccc(Cl)cc3)nc3ccccc23)cc1` to `Clc1ccc(CSc2nc(NCc3ccccc3)c3ccccc3n2)cc1`, the max activity rises from 7.58% [at 2.6 µM] to 30.6% [at 2.6 µM].

`Clc1ccc(CSc2nc(NCCc3ccccc3)c3ccccc3n2)cc1` showed a max activity of 29.6% [at 2.6 µM].

Compared with `Cc1ccc(C(=O)Nc2c(C(=O)N3CCN(c4ncccn4)CC3)[nH]c3ccccc23)cc1`, `Cc1cccc(OCC(=O)N2CSC[C@@H]2C(=O)NCCc2csc(-c3ccccc3)n2)c1` is lower in max activity: 15.6% [at 0.68 µM] for the first, -20.7% [at 0.68 µM] for the second.

Compared with `CCCCc1ccc(Nc2ncnc3c2cnn3-c2ccccc2)cc1`, `Cc1ccc2c(c1C)-n1cccc1C1(CCN(C(=O)Cc3ccc(F)cc3)CC1)N2` is higher in max activity: -7.99% [at 0.68 µM] for the first, 11.4% [at 0.68 µM] for the second.

Compared with `COc1ccc(-c2nc(Nc3cc(C)cc(C)c3)c3ccccc3n2)cc1`, `Cc1ccc(-c2coc(-c3ccc(NS(=O)(=O)c4cccc(Cl)c4)cc3)n2)cc1C` is lower in max activity: -19.1% [at 0.35 µM] for the first, -24.2% [at 0.35 µM] for the second.

Molecule `Cc1cccc(NC(=O)N2CCc3nc(-c4ccccc4)sc3C2)c1` has a max activity of -11.3% [at 0.35 µM].

Going from `Brc1ccc(Nc2c3ccccc3nc3ccccc23)cc1` to `COc1ccc(CCNc2nc(SCc3cccc(F)c3)nc3ccccc23)cc1OC`, the max activity falls from 36.4% [at 5 µM] to 12% [at 5 µM].

First: Cc1oc(-c2cccc(Cl)c2)nc1Cn1nnc(-c2nc(-c3ccccn3)no2)c1C
Second: CC[C@H](C(=O)N1CCCC[C@H]1C(=O)O[C@H](CCc1ccc(OC)c(OC)c1)c1cccc(OCC(=O)NCCNC(=O)COc2cccc([C@@H](CCc3ccc(OC)c(OC)c3)OC(=O)[C@@H]3CCCCN3C(=O)[C@@H](CC)c3cc(OC)c(OC)c(OC)c3)c2)c1)c1cc(OC)c(OC)c(OC)c1
The max activity of the first is higher: -10.2% [at 5 µM] for the first, -14% [at 5 µM] for the second.

Compared with `CN1CCN(C(=O)c2nn(C)c3c2CCN(S(C)(=O)=O)C3)CC1`, `COc1ccc(CNS(=O)(=O)c2cc3c4c(c2)CCC(=O)N4CCC3)cc1` is lower in max activity: 18.7% [at 10 µM] for the first, -13.1% [at 10 µM] for the second.

First: CCc1c(C)sc2c1CCN(Cc1nc(-c3cccc(C)c3)oc1C)C2c1ccccc1 (stereo unspecified)
Second: CCOc1ccc(CC(=O)Nc2ccc(-c3nc(-c4ccccc4)co3)cc2)cc1OCC
The max activity of the first is lower: 5.74% [at 10 µM] for the first, 30.5% [at 10 µM] for the second.

Going from `Cc1ccc(C(=O)Nc2ccc(-c3nc(-c4ccc(C)cc4)co3)cc2)cc1` to `COc1ccc(-c2ccc(C3[C@@H]4CN(C(=O)c5cnccn5)C[C@H]3N4)cc2)cc1` (stereo partly specified), the max activity falls from 113% [at 10 µM] to 10.5% [at 10 µM].

Compared with `CCOC(=O)CSc1nc(NCc2ccc(OC)cc2)c2ccccc2n1`, `C/C=C/c1ccc([C@@H]2[C@@H](CO)N3C(=O)CN(C(=O)Nc4cccc(OC)c4)C[C@@H]23)cc1` is higher in max activity: 20.1% [at 10 µM] for the first, 27% [at 10 µM] for the second.

Going from `COc1ccc(S(=O)(=O)N2CCCCN3[C@H](C2)[C@@H](c2ccc(C#CCC(C)C)cc2)[C@@H]3CO)cc1` to `N#Cc1cccc(-c2ccc3c(c2)[C@H]2[C@H](CCN2Cc2ccc4c(c2)OCO4)[C@H](CO)N3)c1`, the max activity falls from 177% [at 10 µM] to 17.9% [at 10 µM].

Work on `N#Cc1cccc(-c2ccc3c(c2)[C@H]2[C@H](CCN2Cc2ccc4c(c2)OCO4)[C@@H](CO)N3)c1` yielded a max activity of 21.2% [at 10 µM].

`O=C(Cc1ccccn1)N1CC(=O)N2[C@H](C1)[C@@H](c1ccc(C#CCC3CCCC3)cc1)[C@@H]2CO` gave a max activity of 6.79% [at 0.3 µM].

Compared with `COc1ccc(-c2nc(Cn3nnc(-c4nc(-c5ccccc5Cl)no4)c3C)c(C)o2)cc1`, `CCc1nc(OCC(=O)Nc2cccc(C)c2)c2ccccc2n1` is lower in max activity: -7.3% [at 1.35 µM] for the first, -9.62% [at 1.35 µM] for the second.

With `Cc1ccc(NC(=O)CN2CCC3(CC2)N=C(c2ccc(F)cc2)C(=O)N3)cc1C` the max activity was -13.8% [at 1.35 µM].

Work on `C/C=C/c1ccc([C@H]2[C@H]3CN(C(=O)Nc4cccc(OC)c4)CC(=O)N3[C@H]2CO)cc1` yielded a max activity of -12% [at 21 µM].

Reference: PubChem BioAssay AID1259418 (Broad Institute, 2018)
